From PubChem BioAssay
gsp antagonist: antagonists of gsp mutant (McCune-Albright syndrome). AID 624288. Potency, µM (doses to about 76.9 µM), for the others: at the top dose activity change, negative = inhibition, most hits filed as inhibitors. gsp-mutant cells, cAMP HTRF, 30 min. 340,000 compounds, 0.4% hits; calls by dose curve; cell line not stated here;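 note: intracellular cAMP measured with PDE inhibitor Ro 20-1724 present during compound exposure; potency is the fitted concentration of half-maximal effect; % is set by controls: 0 for no effect and ±100 for the full control effect; nearly all actives have a fitted effect of over 65% in size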
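Measurement of cellular cAMP by homogeneous time-resolved fluorescence following a 30 min compound exposure at 37C. The PDE inhibitor […] was present throughout; the assay buffer was DPBS with 0.05% BSA and 0.005% Tween 20.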
RXFP1 antagonist: antagonists of human relaxin receptor RXFP1; Q9HBX9; HEK293-RXFP1, relaxin-stimulated cAMP HTRF, 30 min; hits give low values; activity change, negative = inhibition, % at 57.5 µM; 350,000 compounds, 0.59% hits;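 active = activity change of -60% or lower, but not beyond a set lower limit; inconclusive = change between -60% and -40%, or beyond the set limit; inactive = change above -40%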; note: % is set by controls: 0 for no effect and ±100 for the full control effect
Target sequence (Q9HBX9 whole entry, looked up): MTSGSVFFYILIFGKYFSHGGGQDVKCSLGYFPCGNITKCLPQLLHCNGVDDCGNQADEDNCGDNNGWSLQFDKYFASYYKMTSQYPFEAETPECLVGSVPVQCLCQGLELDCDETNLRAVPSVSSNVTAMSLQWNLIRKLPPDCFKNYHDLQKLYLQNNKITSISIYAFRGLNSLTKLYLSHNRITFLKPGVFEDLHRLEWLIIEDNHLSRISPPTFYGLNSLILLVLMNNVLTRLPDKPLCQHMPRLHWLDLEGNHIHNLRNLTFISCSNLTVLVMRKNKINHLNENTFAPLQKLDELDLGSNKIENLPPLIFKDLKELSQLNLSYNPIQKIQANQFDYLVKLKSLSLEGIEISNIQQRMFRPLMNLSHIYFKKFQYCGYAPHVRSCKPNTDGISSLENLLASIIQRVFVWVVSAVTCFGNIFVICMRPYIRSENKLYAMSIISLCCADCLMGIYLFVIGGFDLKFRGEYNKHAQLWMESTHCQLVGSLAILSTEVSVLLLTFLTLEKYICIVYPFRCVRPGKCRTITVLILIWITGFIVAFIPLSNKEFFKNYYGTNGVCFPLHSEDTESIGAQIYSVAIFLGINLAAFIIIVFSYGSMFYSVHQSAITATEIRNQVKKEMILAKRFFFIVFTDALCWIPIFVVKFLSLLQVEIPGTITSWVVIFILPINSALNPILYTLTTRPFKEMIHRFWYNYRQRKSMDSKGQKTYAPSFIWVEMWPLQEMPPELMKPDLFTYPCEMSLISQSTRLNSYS
RXFP1 agonist: agonists of human relaxin receptor RXFP1 | Q9HBX9 | HEK293T-RXFP1 cAMP TR-FRET, 30 min; response scale: percent of porcine relaxin response, buffer zero | Potency, µM (titrated, usually from 57.5 µM), for the others: at the top dose activation, actives largely listed as activators | 370,000 compounds, 0.3% hits; note: potency is the fitted concentration of half-maximal effect; % is set by controls: 0 for no effect and ±100 for the full control effect; nearly all actives have a fitted effect of over 60% in size
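Agonist response is measured as cAMP accumulation in an RXFP1-transfected HEK293T line under PDE4 inhibition. Values are scaled between buffer-only and 29 nM porcine relaxin, and EC50s come from standard Hill equation fits.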
MmCpn inh: blocks the Methanococcus maripaludis chaperonin Mm-Cpn; Potency, µM (top dose mostly 76.9 µM), for the others: at the highest dose activity, negative = inhibition, actives largely listed as inhibitors; AID 504842; 330,000 compounds, 0.031% hits; purified Mm-Cpn ATPase, ADP Transcreener TR-FRET; note: potency is the fitted concentration of half-maximal effect; % is set by controls: 0 for no effect and ±100 for the full control effect; nearly all actives have a fitted effect of over 80% in size
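ATPase turnover read by TR-FRET ADP competition (Eu cryptate antibody/ADP-d2, 665/590 nm): 10uM ATP final, 25nM Mm-CPN final, 30 min 37degC after 10-min compound preincubation, pH 7.4 Tris/KCl/MgCl2/DTT buffer.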
gsp ag: gsp mutant agonism; gsp mutant cells, cAMP HTRF, 30 min; Potency, µM (doses to about 76.9 µM), inactives show top-dose activation (cAMP increase), actives largely listed as activators; 340,000 compounds, 0.13% hits; active = well fitted activation curve with a large enough effect; inconclusive = small, poorly fitted or top-dose-only effect, or another doubt; inactive = no such curve, though single readings can be large or run the other way; cell line not stated here;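 note: phosphodiesterase inhibitor Ro 20-1724 added with compounds to block cAMP breakdown; potency is the fitted concentration of half-maximal effect; nearly all actives have a fitted effect of over 60% in size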
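Cells in DMEM/10% FBS with G418 were pretreated with compounds in DMSO plus […] (300 uM stock) for 30 min at 37C. cAMP was measured by HTRF (cAMP-d2 plus anti-cAMP antibody-K) after 30 min at room temperature.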
CCT chaperon mod: cytosolic chaperonin activity modulation; purified chaperonin ATPase assay, HTRF ADP detection, 30 min; activity change, % (no concentration beside the values), hits read low; AID 651819; 360,000 compounds, 0.3% hits; in the data active = activity change below about -30%; note: % is set by controls: 0 for no effect and ±100 for the full control effect
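We incubate TRiC, 40 or 20 nM final, with library compounds at 76 uM and 10 uM ATP for 30 min at 37 °C. ADP formed is detected with Transcreener HTRF reagents after 30 min at room temperature.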
Active calls of the source: *; ? = inconclusive; / = not tested or not shown; [ ] = another dose, or the depositor's remark. Shown are actives, neighbours in structure and some others; about 1.2% of the full set was active somewhere. Unless noted, calls come from the whole dose curve; as a rule, active = well fitted curve in the direction sought with a large enough effect; inconclusive = small, poorly fitted or top-dose-only effect, or another doubt; inactive = no such curve, though single readings can be large; an effect the other way counts as inactive or inconclusive.

SMILES	gsp antagonist	RXFP1 antagonist	RXFP1 agonist	MmCpn inh	gsp ag	CCT chaperon mod
CCSC1=C(C#N)C(c2ccc(Cl)cc2)C2=C(CCCC2=O)N1 (stereo not given)	44.7µM*	-2.8	0.3%	-1.3%	9.0%	-0.8
CCc1ccccc1NS(=O)(=O)c1cc(Br)cc2c1N(C(=O)C1CC1)CC2	/	/	-0.3%	/	/	/
COc1ccc(C2=NN(C(=S)Nc3ccccc3)C(c3ccccc3)C2)cc1 (stereo not given)	10.6%	-21.1	-0.2%	-23.6%	2.8%	-2.6
O=c1[nH]c2cc(Cl)ccc2n(CCNc2ncc(C(F)(F)F)cc2Cl)c1=O	5.8%	-5.0	-1.8%	0.1%	-13.1%	-67.2*
CCCCNS(=O)(=O)c1ccc2nc(-c3cccnc3)cc(C(=O)NCCC)c2c1	/	5.7	-1.2%	/	/	/
Cc1ccccc1OCc1nnc(SCC(=O)Nc2ccc3nc(SCC(=O)NC(C)(C)C)sc3c2)n1C	31.6µM*	-7.0	0.9%	0.6%	?	-0.3
CCCCOc1ccc(N(CC(=O)NCCOC)C(=O)CCC(=O)Nc2ccccn2)cc1	31.6µM*	-3.2	2.6%	1.9%	-9.7%	-3.1
CCc1nnc2c(Nc3cccc(F)c3)nc3ccc(C(=O)c4ccccc4)cc3n12	/	-1.7	-1.4%	/	/	/
CCn1c(C)c(C)c2cc(C(=O)NCCN3CCOCC3)ccc21	-0.2%	-3.9	-4.2%	-5.5%	4.5%	-39.9*
Cc1cc(NC(=O)CSc2ncnc3c2cnn3-c2ccccc2)no1	7.5%	-10.3	14.5%	0.4%	-12.8%[15.4 µM]	0.9
Cc1cc(NC(=O)CSc2ncnc3c2cnn3-c2cccc(Cl)c2)no1	-11.4%	6.2	6.31µM*	-0.5%	-10.5%	-2.9
COc1ccccc1NC(=O)C1CCN(S(=O)(=O)c2cn(C)cn2)CC1	/	9.3	-0.6%	/	/	/
CCOC(=O)c1sc(N)c(C#N)c1CSc1nnc(C2CC2)n1N	5.0%	-8.0	1.4%	1.1%	12.0%	-38.8*
O=C(CCC1N=C2c3ccccc3N=C(SCC(=O)NCC3CCCO3)N2C1=O)NCc1ccc(F)cc1 (stereo not given)	6.2%	-69.0*	28.8%	-1.1%	?	-45.8*
C(=N\Nc1nc2ccccc2[nH]1)/c1ccccn1	2.3%	9.5	-0.9%	1.5%	-11.0%	0.5
C=Cc1ccc(Cn2c(C(=O)O)c(CNCc3ccccc3)c3ccc(C)cc32)cc1	/	?	-2.0%	/	/	/
CCCNC(=O)c1nnsc1S(=O)(=O)c1ccc(Cl)cc1	10.7%	-63.2*	-2.5%	-1.3%	7.2%[15.4 µM]	-2.7
CC(C)(C)c1ccc(Oc2ccc(NC(=O)CCC(=O)OCC(=O)c3ccccc3)cc2)cc1	/	-4.0	6.2%	/	/	/
COc1cccc(N2CCN(C(=O)CCCCCNc3nc(=S)[nH]c4ccccc34)CC2)c1	?	-89.8*	4.1%	-3.4%	1.1%[15.4 µM]	-4.4
CN1C(=O)/C(=C/c2cccc(Cl)c2)Sc2ccc(C(=O)N3CCCC3)cc21	8.91µM*	2.4	0.0%	-1.4%	-0.1%	0.0
CCCCCC1CCC(c2n[nH]c(=S)n2C)CC1 (stereo not given)	-13.9%	-64.4*	-3.3%	0.7%	-5.5%[15.4 µM]	-1.9
O=C1Cc2cc(Cl)ccc2N1	/	15.1	/	/	/	/
COc1ccc(NC(=O)COc2ccc(S(=O)(=O)NC3CCCCC3)cc2)cc1OC	/	/	0.9%	/	/	/
Cc1cc(C)nc(N/N=C/C2=C(N3CCOCC3)C(=C/c3ccccc3)/CC2)n1	28.2µM*	14.3	1.7%	-1.5%	7.3%	0.3
CCN(CC)C(=O)CSc1nc2ccc(NC(=O)CSc3nnc(COc4ccccc4C)n3C)cc2s1	-26.8%	-13.1	1.6%	-1.9%	-13.2%	-6.1
SMILES	gsp antagonist	RXFP1 antagonist	RXFP1 agonist	MmCpn inh	gsp ag	CCT chaperon mod
CCCSS/C(CCO)=C(\C)N(C=O)Cc1cnc(C)nc1N	/	9.1	/	/	/	/
N#Cc1c(C(F)(F)F)cc(-c2cccc(Cl)c2)[nH]c1=O	35.5µM*	-12.7	3.1%	-2.8%	4.4%	2.7
CCOC(=O)C1CCCN(C(=O)c2ccc3c(c2)N(Cc2ccccc2)C(=O)c2ccccc2S3=O)C1 (stereo not given)	8.91µM*	-29.5	1.3%	1.9%	-3.1%[15.4 µM]	-0.1
CCc1cccc(C)c1NS(=O)(=O)c1cc2[nH]c(=O)c(=O)[nH]c2cc1C	/	1.3	1.9%	/	/	/
COc1ccc(NC(=O)CSC2=Nc3ccccc3C3=NC(CCC(=O)NCc4ccc(F)cc4)C(=O)N23)cc1Cl (stereo not given)	/	-2.6	8.1%	/	/	/
O=C1c2cccc3c([N+](=O)[O-])ccc(c23)C(=O)N1Cc1cccnc1	-14.1%	-77.4*	9.4%	2.7%	13.7%[15.4 µM]	-1.2
CC(C)Cn1c(N)c(C(=O)COC(=O)c2cnc(Cl)c(Cl)c2)c(=O)n(C)c1=O	35.5µM*	-36.5	0.4%	2.1%	-39.9%	-2.9
CCCN1CCN(C(=O)c2ccccc2-c2nc3ccccc3s2)CC1	11.2µM*	0.0	1.3%	-0.1%	-9.3%[15.4 µM]	-1.6
Cc1ccc(-c2nnn(CC(=O)N(CCN3CCOCC3)C(C(=O)NC(C)(C)C)c3ccco3)n2)cc1 (stereo not given)	-2.6%	14.7	2.8%	-1.6%	-5.8%	-63.3*
CC(C)C(=O)N1CCN(c2ccc(NC(=O)COc3ccccc3[N+](=O)[O-])cc2)CC1	28.2µM*	-22.5	2.8%	-1.5%	9.3%	2.3
CCOc1ccc(/C=N/NC(=O)Cc2ccccc2)cc1CN1CC2CC(C1)c1cccc(=O)n1C2 (stereo not given)	35.5µM*	/	2.0%	-0.5%	/	-1.7
CC(C)(C)c1ccc(C(=O)CCC(=O)OCC(=O)NCCc2ccc(S(N)(=O)=O)cc2)cc1	31.6µM*	-38.6	-0.5%	3.0%	0.8%	-2.5
Cc1cccc(OCC(=O)N(Cc2ccc(C(C)(C)C)cc2)Cc2ccco2)c1	/	-74.8*	-1.7%	/	/	/
COc1ccc(Cn2c(C(=O)O)c(CNC3CCCCCC3)c3ccc(OC)cc32)cc1	/	/	3.8%	/	/	/
Cc1cccc(N2CCN(S(=O)(=O)c3cc(C(=O)Nc4ccccc4Cl)ccc3F)CC2)c1C	/	-17.6	0.8%	/	/	/
Cc1cc(F)ccc1S(=O)(=O)Nc1ccc2c(c1)CCCN2C(=O)c1cccs1	/	-7.9	2.3%	/	/	/
Cc1nn(CCc2nn[nH]n2)c2nc(C(F)(F)F)cc(C(F)(F)F)c12	-5.7%	-14.0	1.1%	-0.8%	-3.2%	1.6
COc1ccc2c(c1OC)C(=O)N(c1ccc(F)cc1)C2	0.4%	-5.4	-0.8%	-0.4%	7.0%	-40.5*
Cc1cc(C)n2nc(C(=O)Nc3ccc4c(c3)OCO4)nc2n1	-5.2%	-6.5	19.1%	0.6%	?	-1.0
COc1ccc(CC(=O)Nc2c(C(=O)N3CCN(c4ncccn4)CC3)oc3ccccc23)cc1OC	-2.6%	-6.6	1.1%	0.9%	3.4%	-2.7
CCOc1ccccc1NC(=O)CNC(=O)CNC(=O)Cc1ccccc1	6.4%	1.7	1.9%	1.4%	-47.4%	-1.8
